An excerpt weighted towards active compounds, which were near 3.9% of everything screened.
Eya2 inh = Eya2 (human) phosphatase inhibition. recombinant Eya2, OMFP fluorescence dephosphorylation (OMFP is methylfluorescein phosphate). AID 488837. Potency, µM (doses to about 76.9 µM), without a hit: at the highest dose activity, negative = inhibition, most hits filed as inhibitors. 330,000 tested, 0.006% active. O00167; further: potency means the concentration at half of the fitted maximal effect; on the % scale 0 is the no-effect control and ±100 the full control effect
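Eya2 protein (added as 0.2 uM solution) was preincubated with compound for 10 min at ambient temperature in 50 mM HEPES pH 7.5, 50 mM NaCl, 5 uM MgCl2, 0.05% BSA, 1 mM DTT. OMFP (added at 50 uM) then reacted 10 min; fluorescence read at 485/525 nm.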
D1 agonist = activates the human D1 dopamine receptor; P21728; HEK293 T-REx D1 cells, calcium flux, agonist mode; activation, % at 2 µM; 360,000 tested, 1% active; AID 504660; in the data active means activation above about 30%; further: 0% is about no effect
Target sequence (P21728 whole entry, looked up): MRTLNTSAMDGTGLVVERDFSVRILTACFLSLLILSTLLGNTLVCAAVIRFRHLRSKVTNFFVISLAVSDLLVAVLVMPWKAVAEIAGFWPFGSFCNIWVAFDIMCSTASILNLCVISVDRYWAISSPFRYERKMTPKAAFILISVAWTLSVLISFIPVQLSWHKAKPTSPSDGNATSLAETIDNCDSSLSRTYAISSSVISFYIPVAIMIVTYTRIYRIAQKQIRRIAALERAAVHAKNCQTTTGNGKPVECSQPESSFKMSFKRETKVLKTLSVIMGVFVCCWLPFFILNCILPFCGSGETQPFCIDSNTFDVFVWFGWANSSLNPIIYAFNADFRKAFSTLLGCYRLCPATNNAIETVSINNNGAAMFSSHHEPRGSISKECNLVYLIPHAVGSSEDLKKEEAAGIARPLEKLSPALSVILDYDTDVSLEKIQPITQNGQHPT
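Inducible HEK293 T-REx D1 cells, force-coupled to calcium signalling, were plated at 4000 cells/well with tetracycline and held overnight at 30 C. After no-wash calcium dye loading, compound-evoked calcium rise over 180 s flagged agonists.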
D1 antagonist = antagonists of human D1 dopamine receptor; P21728; HEK293 TREx D1 cells, calcium flux, dopamine EC80; active compounds read low; activity change, negative = inhibition, % at 10 µM; 360,000 tested, 3.2% active; AID 504652; in the data active means activity change below about -30%; further: on the % scale 0 is the no-effect control and ±100 the full control effect
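Cells carrying a force-coupled, tetracycline-inducible human D1 receptor report calcium flux. Each well gets a 10 s baseline, compound with 180 s monitoring, then an EC80 dopamine stimulus with a second 180 s kinetic read.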
USP2a block = blocks human ubiquitin-specific protease USP2a. O75604. USP2 core, Ub-CHOP2 coupled fluorogenic reporter, 485/531. Potency, µM (top dose mostly 38.3 µM), for the others: at the top dose activity change, negative = inhibition, actives largely listed as inhibitors. 330,000 tested, 0.01% active. AID 463254;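 further: potency means the concentration at half of the fitted maximal effect; plate controls were DMSO wells for no effect and full inhibition by NEM control for full effect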
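USP2 core (10nM final) preincubated 30min RT with compound in 20mM Tris-HCl pH 8.0, 2mM CaCl2, 2mM beta-mercaptoethanol, 0.05% CHAPS; 25nM Ub-CHOP2 plus 25nM reporter substrate added, fluorescence (Ex485/Em531) read after 60min.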
GALK inhibitor = galactokinase (human) inhibition; P51570; Purified GALK, Kinase-Glo residual ATP luminescence; Potency, µM (doses to about 57.5 µM), for the others: at the highest dose activity change, negative = inhibition, hits mostly inhibitors; 270,000 tested, 0.007% active; further: potency means the concentration at half of the fitted maximal effect; on the % scale 0 is the no-effect control and ±100 the full control effect
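ATP-depletion format; final 35 uM ATP, 100 uM D-galactose, 5 nM enzyme; pH 8.0 HEPES/Mg2+ buffer; 60 min RT; luminescence read 10 min after detection reagent.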
D1 potentiator = potentiators of human D1 dopamine receptor; P21728; HEK293 TREx D1 cells, calcium flux, dopamine EC20 potentiation; potentiation, % at 10 µM; 360,000 tested, 0.036% active; AID 504651; in the data active means potentiation above about 30%; further: 0% is about no effect
* hit, by the source's call; nt = no result given. Unless noted, the call rests on the fitted dose curve; in most records, active means well fitted inhibition curve with a large enough effect; inconclusive means small, poorly fitted or top-dose-only effect, or effect the other way; inactive means flat fitted curve, though single readings scatter.

SMILES	Eya2 inh	D1 agonist	D1 antagonist	USP2a block	GALK inhibitor	D1 potentiator
CCOC(=O)c1c(NC(=O)CSc2ncccn2)sc2c1CCN(Cc1ccccc1)C2	-14.3%	7.3	-77.7*	-3.6%	-1.6%	-11.2
CC(=O)OCc1c(-c2ccccc2)c2cc([N+](=O)[O-])ccc2n1C	7.6%	3.7	-47.0*	-1.7%	7.4%	-5.2
COc1ccc2c(c1)CCC/C2=N/OC(=O)c1ccccc1OC	-1.9%	19.8	-32.8*	2.5%	-1.6%	-4.0
CN1C(=O)C(C)(C)c2cc(S(=O)(=O)N3CCCC3C(=O)Nc3ccc(F)cc3)ccc21 (stereo not drawn)	nt	-0.5	-9.5	nt	nt	-0.5
COc1ccc(CNC(=O)c2cc3c(=O)n4cccc(C)c4nc3s2)cc1	nt	-0.7	4.6	nt	nt	-0.3
COc1ccc(C)cc1NC(=O)CCS(=O)(=O)c1ccc2c(c1)CC(=O)N2C	nt	2.3	-32.0*	nt	nt	-0.8
Cc1cccc(C)c1OCc1nnc(SCC(=O)Nc2ccc(N3CCOCC3)cc2)o1	4.3%	41.1*	9.4	0.9%	-4.8%	nt
COc1ccc(C(=O)O)cc1NC(=S)NC(=O)Cc1ccc(Cl)cc1	-14.2%	11.2	14.5	-0.7%	-0.7%	10.2
O=C(Nc1ccc(N2CCN(C(=O)c3ccccc3)CC2)c(Cl)c1)c1ccco1	4.6%	3.9	-33.4*	2.1%	-1.1%	-5.3
COc1ccccc1CN1CCC(CNC(=O)c2cnn(-c3ccc(C)c(C)c3)c2C2CCN(C(=O)OC(C)(C)C)CC2)CC1	nt	9.4	26.5	nt	nt	2.4
CCCCC/C=C\CC(O)/C=C/c1cccc(CC(O)CCCCO)n1 (stereo not drawn)	0.7%	nt	nt	nt	nt	nt
Cc1ccc(C(C)C)c(OCCNCc2ccccc2)c1	-12.6%	53.1*	14.1	-4.6%	3.9%	5.7
COc1ccc(CNC(=O)CCc2c(C)c3cc4c(C)coc4c(C)c3oc2=O)cc1OC	nt	-0.2	-0.8	nt	nt	-1.0
O=C(NCCCc1ccccc1)C1CCC(=O)N(Cc2ccc(Cl)cc2)C1 (stereo not drawn)	4.7%	6.0	-41.5*	-0.5%	-5.5%	-2.8
CN(CC(=O)Nc1ccc([N+](=O)[O-])cc1Br)Cc1c(F)cccc1Cl	8.4%	11.7	-32.5*	-1.5%	0.3%	0.9
Cc1ccc2[nH]c3c(c2c1)CN(C(=O)CN1CCN(Cc2ccc4c(c2)OCO4)CC1)CC3	4.3%	42.0*	-34.9*	1.5%	-0.3%	-5.0
Cc1ccc(C)c(N(C)C(=O)C2CCN(c3ncnc4c3nc3n4CCCCC3)CC2)c1	nt	2.7	-4.6	nt	nt	4.8
Cn1nnnc1SCCCNCc1cccc(OCc2ccccc2Cl)c1	nt	108.0*	-18.8	nt	nt	1.4
O=C(O)c1ccc2c(c1)C(=O)N([C@]1(C(=O)O)CC1c1ccccc1)C2=O (stereo partly drawn)	8.2%	3.2	15.4	-1.8%	nt	-6.2
Cc1ccc(NC(=O)Cn2c(O)c(N=NC(=O)c3cc([N+](=O)[O-])ccc3O)c3ccccc32)cc1	-1.3%	-0.7	-39.6*	0.1%	0.1%	-7.2
Cn1c(CSCc2ccc(Cl)c(Cl)c2)nnc1SCC(=O)Nc1nccs1	-3.9%	7.2	-25.9	-0.2%	-4.0%	-1.6
Cc1ccc(NC(=O)c2c(C)nn(-c3ccccc3)c2-n2cccc2)c(Cl)c1	nt	4.4	-32.9*	nt	nt	-2.9
C[C@@H](NC(=O)[C@@H]1Cc2ccccc2CN1C(=O)OC(C)(C)C)C(=O)NC1CCCC1	2.6%	0.4	-40.5*	0.7%	6.8%	-1.5
CCNC(=O)COC(=O)c1ccc(NS(=O)(=O)c2ccc3c(c2)OCCO3)cc1	-2.2%	3.4	-2.1	4.6%	-2.9%	4.5
Cc1cnc(CNC(=O)c2ccc(OC3CCN(C(=O)C4CC4)CC3)cc2)cn1	-6.6%	1.7	0.0	4.9%	-1.9%	5.4
CCOC(=O)c1c(C)[nH]c(C)c1C(=O)COC(=O)c1cc(OC)cc(OC)c1	-16.7%	-1.2	nt	1.3%	10.5%	2.7
Cc1cccc(C)c1NC(=O)c1ccc2c(c1)nnn2C1CCCC1	nt	3.6	-10.8	nt	nt	-0.8
COc1ccc(CCNC(=O)c2cc3c(=O)n4cccc(C)c4nc3n2C)cc1	nt	0.5	-0.7	nt	nt	-3.0

Screening results (PubChem)
